Drawing on PubChem BioAssay, this text covers composite z-score and z-score for 5 compounds.

The subject of assay [1] is PRMT1 (protein arginine N-methyltransferase 1). In words: PRMT1 binders on small-molecule microarrays, primary screen, biochemical, small-molecule microarray, 635 nm fluorescence (AID 1088).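 Note: binding of Prmt1 protein to compounds spotted on small-molecule microarray slides.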 Particulars: small-molecule microarray binding, higher = more signal.
The nature of assay [2]: yeast growth modulation, basal conditions, primary screen, YJM789 clinical isolate, OD600, 24 h (AID 1089).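 Note: growth of clinical yeast isolate S. cerevisiae YJM 789 seeded 1000 cells per well; test concentration not given here.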 Particulars: S. cerevisiae YJM789 growth, higher = more signal, called active from +8 up or from −8 down.
Assay [3] can be described thus: fission yeast growth modulation, primary screen, strain 972, OD600, 24 h, no modulator (AID 1090).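 Note: basal condition with compound alone and no growth modifier present; test concentration not given here.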 To be noted: S. pombe 972 growth, higher = more signal, called active from +8 up or from −8 down.
The nature of assay [4]: S. cerevisiae growth modulation with rapamycin, primary screen, strain BY4716, OD600, 96 h (AID 1091). Note: test concentration not given here. Particulars: higher = more signal, called active from +8 up or from −8 down.
Assay [5] deals with Torsin-1A-interacting protein 2 (Homo sapiens) (UniProt Q8NFQ8). In words: LULL1 binders on small-molecule microarray, primary screen, cell lysate, human LULL1 lysate, 635/667 nm fluorescence (AID 1092).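 Note: probe is lysate of COS7 cells overexpressing human LULL1; score merges per-feature 667 nm fluorescence with signal-to-noise.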 To be noted: hLULL1 lysate binding, 635 nm fluorescence, higher = more signal.
Sequence of Torsin-1A-interacting protein 2 (Homo sapiens) (Q8NFQ8 whole entry, looked up): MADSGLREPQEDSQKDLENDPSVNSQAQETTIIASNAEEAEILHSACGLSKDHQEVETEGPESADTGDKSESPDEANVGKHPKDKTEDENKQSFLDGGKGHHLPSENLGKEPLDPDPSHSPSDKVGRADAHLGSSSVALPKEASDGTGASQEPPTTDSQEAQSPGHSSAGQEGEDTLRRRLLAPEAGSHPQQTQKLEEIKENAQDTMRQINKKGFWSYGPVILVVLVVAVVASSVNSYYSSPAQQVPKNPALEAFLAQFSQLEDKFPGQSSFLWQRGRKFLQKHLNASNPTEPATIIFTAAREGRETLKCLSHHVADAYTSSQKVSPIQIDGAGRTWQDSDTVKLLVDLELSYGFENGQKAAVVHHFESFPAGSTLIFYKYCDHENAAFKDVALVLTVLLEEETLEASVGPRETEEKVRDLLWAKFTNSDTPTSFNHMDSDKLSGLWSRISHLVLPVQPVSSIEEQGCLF
Assay [6] in a line: E. coli growth modulation, two-sided OD650, primary screen, E. coli filamentation project, strain DRC41, 24 h (AID 1093).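 Note: MC1000 strain lacking acrAB efflux and sulA so SOS filamentation is blocked; test concentration not given here.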 Particulars: OD650, 24 h, higher = more signal, called active from +8 up or from −8 down.
Assay [7] is described as follows: small-molecule microarray binders of probe aLefty2, primary screen, biochemical, biotinylated probe, 635/667 nm fluorescence (AID 1094).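 Note: score merges spot fluorescence near 667 nm with spot signal-to-noise ratio.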 Particulars: higher = more signal.
Assay [8] deals with Noggin (protein binding on small-molecule microarray). In words: Noggin binders on small-molecule microarray, primary screen, biochemical, 635/667 nm fluorescence (AID 1095).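 Note: score merges 667 nm feature fluorescence with signal to noise over triplicate slides.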 To be noted: 635 nm fluorescence, higher = more signal.
Assay [9] addresses Neurogenic locus notch homolog protein 3 (Homo sapiens) (UniProt Q9UM47). In words: NOTCH3 binders on small-molecule microarray, primary screen, biochemical, 635/667 nm fluorescence (AID 1096). Particulars: NOTCH3 binding, 635 nm fluorescence, higher = more signal.
Assay [10] is described as follows: small-molecule microarray binders of probe aEGFR, primary screen, biochemical, biotinylated probe, 635/667 nm fluorescence (AID 1097).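 Note: probe is a biotinylated anti-EGFR antibody binding compounds printed on slides; score combines fluorescence near 667 nm and signal to noise of each spot.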 Particulars: higher = more signal.
In assay [11] the test system is Plasmodium falciparum Sir2 (PF13_0152, Sir2A). Nature of the assay: pfSir2 binders on small-molecule microarrays, primary screen, biochemical, small-molecule microarray, 635 nm fluorescence (AID 1098).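 Note: score merges spot fluorescence intensity with its signal-to-noise ratio.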 Particulars: small-molecule microarray binding, fluorescence 635 nm; higher = more signal.
The nature of assay [12]: small-molecule microarray binders of probe aDKK1, primary screen, biochemical, biotinylated probe, 635/667 nm fluorescence (AID 1099).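 Note: score merges 667nm spot fluorescence with signal to noise across triplicate slides; reference of the scale not given here.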 Particulars: higher = more signal.
A short description of assay [13]: small-molecule microarray binders of probe aCHRDL2, primary screen, biochemical, biotinylated probe, 635/667 nm fluorescence (AID 1100). Particulars: higher = more signal.
A short description of assay [14]: splicing luciferase reporter signal modulators, primary screen, spliceosome inhibition project, cell-based, HEK293, splice +/- reporter (AID 1101).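 Note: HEK293 cells carrying a splicing-competent luciferase reporter gene; test concentration not given here.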 Particulars: luminescence, 24 h, higher = more signal, called active from +8 up or from −8 down. For orientation: In a reporter assay the amount or activity of a reporter protein is the signal.
In assay [15] the target is Fibroblast growth factor 10 (Homo sapiens) (UniProt O15520). Nature of the assay: FGF10 binders on small-molecule microarrays, primary screen, biochemical, small-molecule microarray, 635 nm fluorescence (AID 1102). To be noted: FGF10 binding, fluorescence 635 nm, higher = more signal.
Sequence of Fibroblast growth factor 10 (Homo sapiens) (O15520 whole entry, looked up): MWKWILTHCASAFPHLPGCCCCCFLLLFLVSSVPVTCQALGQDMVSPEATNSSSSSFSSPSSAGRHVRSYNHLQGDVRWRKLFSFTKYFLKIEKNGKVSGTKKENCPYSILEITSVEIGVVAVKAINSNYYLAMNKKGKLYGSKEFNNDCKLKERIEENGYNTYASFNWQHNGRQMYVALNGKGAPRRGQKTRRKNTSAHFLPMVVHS
Assay [16] concerns glycogen synthase kinase-3 (GSK3A per assay name; protocol says GSK3B). In words: GSK3 binders on small-molecule microarrays, primary screen, biochemical, small-molecule microarray, 635 nm fluorescence, GSK3A (AID 1103). Note: the record names both GSK3A and GSK3B. Particulars: small-molecule microarray binding, fluorescence 635 nm; higher = more signal.
The target in assay [17] is Epidermal growth factor receptor (Homo sapiens) (UniProt P00533). Nature of the assay: EGFR binders on small-molecule microarrays, primary screen, biochemical, small-molecule microarray, 635 nm fluorescence (AID 1104).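 Note: score merges 667 nm emission intensity with spot signal to noise over triplicate slides.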 To be noted: EGFR binding, higher = more signal.
Sequence of Epidermal growth factor receptor (Homo sapiens) (P00533 whole entry, looked up): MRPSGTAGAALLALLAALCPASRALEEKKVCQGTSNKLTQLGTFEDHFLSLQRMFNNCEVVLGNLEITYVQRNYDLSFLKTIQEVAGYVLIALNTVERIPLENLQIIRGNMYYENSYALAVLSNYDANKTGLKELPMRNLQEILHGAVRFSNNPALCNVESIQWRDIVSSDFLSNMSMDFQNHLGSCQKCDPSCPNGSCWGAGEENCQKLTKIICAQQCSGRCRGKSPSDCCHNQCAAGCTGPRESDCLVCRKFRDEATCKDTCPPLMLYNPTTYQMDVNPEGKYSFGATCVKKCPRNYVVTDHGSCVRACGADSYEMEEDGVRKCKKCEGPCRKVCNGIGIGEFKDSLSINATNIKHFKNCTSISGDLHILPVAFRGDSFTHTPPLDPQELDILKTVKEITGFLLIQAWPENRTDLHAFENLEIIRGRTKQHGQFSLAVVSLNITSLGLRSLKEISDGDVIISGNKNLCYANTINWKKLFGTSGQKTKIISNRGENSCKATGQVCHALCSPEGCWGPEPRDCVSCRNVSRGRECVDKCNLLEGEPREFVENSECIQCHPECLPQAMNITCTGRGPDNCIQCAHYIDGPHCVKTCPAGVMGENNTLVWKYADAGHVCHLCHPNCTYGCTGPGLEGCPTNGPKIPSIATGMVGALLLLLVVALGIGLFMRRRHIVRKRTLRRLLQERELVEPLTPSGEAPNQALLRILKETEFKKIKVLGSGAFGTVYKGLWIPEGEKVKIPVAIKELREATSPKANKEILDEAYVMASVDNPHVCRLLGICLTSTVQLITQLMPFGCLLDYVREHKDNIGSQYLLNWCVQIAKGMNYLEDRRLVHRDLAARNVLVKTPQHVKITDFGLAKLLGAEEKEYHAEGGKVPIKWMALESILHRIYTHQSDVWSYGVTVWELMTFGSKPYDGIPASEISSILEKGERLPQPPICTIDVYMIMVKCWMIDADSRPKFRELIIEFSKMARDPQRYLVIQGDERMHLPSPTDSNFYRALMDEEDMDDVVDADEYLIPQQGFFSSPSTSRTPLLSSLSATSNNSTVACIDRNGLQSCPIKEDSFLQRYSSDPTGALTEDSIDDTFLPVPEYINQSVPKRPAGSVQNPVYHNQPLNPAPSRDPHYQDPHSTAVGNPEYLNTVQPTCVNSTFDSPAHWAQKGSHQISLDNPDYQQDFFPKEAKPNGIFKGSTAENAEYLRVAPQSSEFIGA
For assay [18], the target named is Follistatin-related protein 3 (Homo sapiens) (UniProt O95633). Nature of the assay: FSTL3 binders on small-molecule microarrays, primary screen, biochemical, small-molecule microarray, 635 nm fluorescence (AID 1105).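 Note: score merges emission near 667 nm and signal to noise per printed spot across three slides.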 Particulars: FSTL3 binding, higher = more signal.
Sequence of Follistatin-related protein 3 (Homo sapiens) (O95633 whole entry, looked up): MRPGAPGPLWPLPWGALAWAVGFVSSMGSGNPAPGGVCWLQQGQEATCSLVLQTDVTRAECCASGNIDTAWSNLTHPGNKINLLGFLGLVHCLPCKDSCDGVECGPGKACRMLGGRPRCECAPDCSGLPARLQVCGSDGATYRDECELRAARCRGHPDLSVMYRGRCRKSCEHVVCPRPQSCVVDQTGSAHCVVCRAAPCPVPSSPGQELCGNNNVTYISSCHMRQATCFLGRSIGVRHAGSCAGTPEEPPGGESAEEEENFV
Assay [19] addresses Dickkopf-related protein 1 (Homo sapiens) (UniProt O94907). Nature of the assay: DKK1 binders on small-molecule microarrays, primary screen, biochemical, small-molecule microarray, 635 nm fluorescence scan (AID 1106).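 Note: score merges emission near 667 nm with signal to noise over three replicate slides.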 To be noted: DKK1 binding, higher = more signal.
The test system of assay [20] is Inhibin beta A chain (activin A). Nature of the assay: INHBA (activin A) binders on microarrays, primary screen, biochemical, small-molecule microarray, 635 nm fluorescence scan (AID 1107).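 Note: mouse activin A protein probed at 4.33 µg/mL on printed slides; score merges bound-protein fluorescence near 667 nm with spot signal-to-noise.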 Particulars: small-molecule microarray binding, higher = more signal.

Activity calls are given as the source filed them.

Sequence of Dickkopf-related protein 1 (Homo sapiens) (O94907 whole entry, looked up): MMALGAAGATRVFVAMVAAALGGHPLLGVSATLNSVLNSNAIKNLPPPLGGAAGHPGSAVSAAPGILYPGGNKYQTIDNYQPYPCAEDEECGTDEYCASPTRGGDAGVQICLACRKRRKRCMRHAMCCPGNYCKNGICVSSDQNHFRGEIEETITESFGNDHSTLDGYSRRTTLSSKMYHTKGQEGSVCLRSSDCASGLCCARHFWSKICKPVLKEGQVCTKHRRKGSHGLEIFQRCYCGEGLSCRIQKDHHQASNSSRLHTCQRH
Sequence of Neurogenic locus notch homolog protein 3 (Homo sapiens) (Q9UM47 whole entry, looked up): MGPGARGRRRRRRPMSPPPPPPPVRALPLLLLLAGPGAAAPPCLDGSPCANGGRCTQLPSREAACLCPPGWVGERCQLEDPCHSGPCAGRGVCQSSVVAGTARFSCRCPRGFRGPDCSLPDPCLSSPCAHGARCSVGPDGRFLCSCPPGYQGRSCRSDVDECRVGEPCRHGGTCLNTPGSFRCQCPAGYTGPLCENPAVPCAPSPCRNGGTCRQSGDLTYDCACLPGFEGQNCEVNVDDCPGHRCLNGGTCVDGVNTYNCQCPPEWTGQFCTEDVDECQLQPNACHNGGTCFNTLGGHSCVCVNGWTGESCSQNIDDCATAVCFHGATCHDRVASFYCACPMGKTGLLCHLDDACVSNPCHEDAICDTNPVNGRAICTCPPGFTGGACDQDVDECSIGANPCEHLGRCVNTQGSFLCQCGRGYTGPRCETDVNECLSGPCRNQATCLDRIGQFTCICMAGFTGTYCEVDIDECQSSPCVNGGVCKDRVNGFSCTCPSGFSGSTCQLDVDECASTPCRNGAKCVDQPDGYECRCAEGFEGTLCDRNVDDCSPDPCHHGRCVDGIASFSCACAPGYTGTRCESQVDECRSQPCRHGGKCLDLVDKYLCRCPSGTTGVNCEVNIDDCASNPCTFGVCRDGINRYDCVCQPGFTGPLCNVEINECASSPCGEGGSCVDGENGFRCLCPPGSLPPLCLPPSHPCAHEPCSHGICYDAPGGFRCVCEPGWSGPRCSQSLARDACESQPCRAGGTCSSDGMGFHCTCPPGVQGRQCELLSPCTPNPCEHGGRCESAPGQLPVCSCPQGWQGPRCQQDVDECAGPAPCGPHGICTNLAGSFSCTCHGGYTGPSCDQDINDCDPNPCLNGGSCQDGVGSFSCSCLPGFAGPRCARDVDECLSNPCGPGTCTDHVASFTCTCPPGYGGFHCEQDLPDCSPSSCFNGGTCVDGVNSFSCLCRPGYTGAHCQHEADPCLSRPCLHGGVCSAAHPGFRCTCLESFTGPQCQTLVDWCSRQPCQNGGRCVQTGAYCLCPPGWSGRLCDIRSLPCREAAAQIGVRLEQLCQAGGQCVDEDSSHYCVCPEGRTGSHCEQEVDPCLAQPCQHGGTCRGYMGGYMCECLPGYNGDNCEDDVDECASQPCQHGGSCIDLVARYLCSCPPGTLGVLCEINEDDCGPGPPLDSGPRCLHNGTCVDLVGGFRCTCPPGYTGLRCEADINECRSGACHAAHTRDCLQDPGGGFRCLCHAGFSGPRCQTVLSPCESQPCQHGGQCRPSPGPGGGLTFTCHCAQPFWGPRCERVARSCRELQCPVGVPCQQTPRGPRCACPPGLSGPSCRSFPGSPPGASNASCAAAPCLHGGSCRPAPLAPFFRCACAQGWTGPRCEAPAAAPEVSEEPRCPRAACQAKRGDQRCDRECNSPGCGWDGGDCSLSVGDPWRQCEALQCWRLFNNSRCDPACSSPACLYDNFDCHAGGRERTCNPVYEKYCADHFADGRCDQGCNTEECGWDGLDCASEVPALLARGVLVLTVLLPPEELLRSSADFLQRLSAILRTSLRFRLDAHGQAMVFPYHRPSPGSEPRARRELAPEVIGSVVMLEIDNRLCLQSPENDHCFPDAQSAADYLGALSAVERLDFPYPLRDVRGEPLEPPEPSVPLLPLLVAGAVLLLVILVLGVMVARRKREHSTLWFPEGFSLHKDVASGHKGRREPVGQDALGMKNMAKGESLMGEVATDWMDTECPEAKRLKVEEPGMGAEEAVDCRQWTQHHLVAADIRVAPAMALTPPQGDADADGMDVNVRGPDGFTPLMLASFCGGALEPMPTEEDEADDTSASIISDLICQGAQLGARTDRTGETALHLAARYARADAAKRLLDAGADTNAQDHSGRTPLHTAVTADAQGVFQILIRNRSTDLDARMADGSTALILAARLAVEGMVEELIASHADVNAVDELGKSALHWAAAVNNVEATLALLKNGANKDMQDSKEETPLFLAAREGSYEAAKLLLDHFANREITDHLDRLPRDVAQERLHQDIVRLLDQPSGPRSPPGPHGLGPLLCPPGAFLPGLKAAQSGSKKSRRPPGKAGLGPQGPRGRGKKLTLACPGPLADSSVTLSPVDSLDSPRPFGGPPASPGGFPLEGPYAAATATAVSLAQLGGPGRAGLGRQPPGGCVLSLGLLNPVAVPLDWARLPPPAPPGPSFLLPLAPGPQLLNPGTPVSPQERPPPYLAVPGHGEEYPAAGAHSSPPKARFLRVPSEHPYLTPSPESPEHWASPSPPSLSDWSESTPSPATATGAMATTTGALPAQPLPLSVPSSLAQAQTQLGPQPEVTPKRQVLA

With `CCOc1cc(C(O)C2C=CC3C(=O)N(C4CCCCC4)C(=O)C3N2Nc2ccc(OC)cc2)ccc1O` (stereo not given), the composite z-score in assay [1] is 1.17; in [5] it was 3.21; in assay [7] it was 0.0252; in assay [8], 0.163; in assay [9] it was 1.05; in assay [10], 0.0295. Besides, the composite z-score was 0.692 in assay [11]; -0.0443 in assay [12]; 0.913 in assay [13]; 0.423 in [15]; 1.21 in assay [16]; 0.388 in assay [17]. The composite z-score in assay [18] came out at 0.741; in [19] it was 0.105; in assay [20] it was 0.959. Moreover, the z-score in assay [2] was -0.344 (inactive); in assay [3] it was -0.118 (inactive); in assay [4] it was -0.129 (inactive); in [6], -0.0874 (inactive); in assay [14] it was -0.556 (inactive).

In the case of `C=C(COC)/C(=C/C[C@@H](OC(=O)c1ccncc1)c1cccc(OCCO)c1)c1cnc2ccccc2c1`, the composite z-score was 1.55 in [1]; 2.2 in [5]; 0.266 in assay [7]; 1.61 in [8]; 1.02 in assay [9]; 0.0892 in assay [10]. The composite z-score in [11] was -0.0365; in assay [12], 0.432; in [13], 0.347; in assay [15] it was 1.48; in assay [16], 1.3; in [17], 1.65. Also, the composite z-score in assay [18] worked out at 1.65; in assay [19], 0.769; in assay [20] it was 1.81. Besides, the z-score in [2] was -19.8 (active); in [3], -20.6 (active); in assay [4], -3.52 (inactive); in assay [6] it was 0.682 (inactive); in assay [14] it was -1.36 (inactive).

As for `CCCC[C@@H]1C[C@H]1[C@@H](NC(=O)c1ccccc1)c1ccc(Cl)cc1`, the composite z-score in assay [1] was -1.36; in assay [5], 0.0826; in [7] it was -0.204; in assay [8] it was -2.06; in assay [9], -1.77; in [10] it was -0.421. Moreover, the composite z-score is -1.24 in assay [11]; 0.15 in assay [12]; 1.01 in [13]; -1.38 in assay [15]; -1.78 in [16]; -1.77 in [17]. The figures for the composite z-score in assay [18], in assay [19] and in assay [20] were -2.35, -1.36 and 0.39, respectively. The z-score was 0.222 (inactive) in [2]; -1.96 (inactive) in assay [3]; -2.01 (inactive) in [4]; -1.49 (inactive) in [6]; -1.93 (inactive) in assay [14].

Regarding `CCCCN1CC=CC23O[C@@H]4C=CCOC(=O)[C@@H]4[C@H]2C(=O)N(C(C)CO)[C@@H]3C1=O` (stereo not given in full), the composite z-score is -1.57 in [1]; -0.449 in assay [5]; -0.205 in assay [7]; -0.929 in assay [8]; -1.25 in assay [9]; -0.216 in assay [10]. For the same compound, the composite z-score in assay [11] was 1.1; in [12] it was 0.198; in assay [13], 0.774; in assay [15] it was -0.291; in assay [16], -1.44; in assay [17], -1.21. Also, the composite z-score is -1.22 in assay [18], -1.14 in assay [19] and 0.286 in assay [20]. The z-score in assay [2] was -0.543 (inactive); in [3], -1.22 (inactive); in [4], -0.557 (inactive); in assay [6], -0.479 (inactive); in assay [14], 0.408 (inactive).

Take `C[C@H]1ON(c2ccc(C(=O)OC(C)(C)C)cc2)[C@@H](c2ccc(O)cc2)[C@@H]1C(=O)N1C(=O)OC[C@@H]1c1ccccc1`: the composite z-score in assay [1] was 1.51; in assay [5], 1.69; in assay [7] it was -0.33; in assay [8], 0.819; in [9], 1.05; in assay [10] it was -0.0315. Besides, the composite z-score in assay [11] was 1.12; in assay [12], -0.0999; in assay [13], -0.232; in assay [15] it was 0.994; in assay [16], 1.28; in assay [17] it was 0.554. In addition, the composite z-score in assay [18] was 1.16; in [19] it was 0.624; in assay [20], -0.0428. Further, the z-score in [2] was 0.657 (inactive); in assay [3], -1.95 (inactive); in assay [4], 31.6 (active); in assay [6], -0.661 (inactive); in assay [14], 0.242 (inactive).
